Source: PubChem BioAssay (several laboratories)
Anthrax LF prot: Bacillus anthracis LF protease inhibitors, primary screen, biochemical, multiplex microsphere, MLPCN library; Lethal factor (Bacillus anthracis), P15917; multiplex microsphere protease cleavage assay; inhibition, % at 10 µM; 360,000 tested, 0.12% active; AID 588501, 2011
Target sequence (P15917 whole entry, looked up): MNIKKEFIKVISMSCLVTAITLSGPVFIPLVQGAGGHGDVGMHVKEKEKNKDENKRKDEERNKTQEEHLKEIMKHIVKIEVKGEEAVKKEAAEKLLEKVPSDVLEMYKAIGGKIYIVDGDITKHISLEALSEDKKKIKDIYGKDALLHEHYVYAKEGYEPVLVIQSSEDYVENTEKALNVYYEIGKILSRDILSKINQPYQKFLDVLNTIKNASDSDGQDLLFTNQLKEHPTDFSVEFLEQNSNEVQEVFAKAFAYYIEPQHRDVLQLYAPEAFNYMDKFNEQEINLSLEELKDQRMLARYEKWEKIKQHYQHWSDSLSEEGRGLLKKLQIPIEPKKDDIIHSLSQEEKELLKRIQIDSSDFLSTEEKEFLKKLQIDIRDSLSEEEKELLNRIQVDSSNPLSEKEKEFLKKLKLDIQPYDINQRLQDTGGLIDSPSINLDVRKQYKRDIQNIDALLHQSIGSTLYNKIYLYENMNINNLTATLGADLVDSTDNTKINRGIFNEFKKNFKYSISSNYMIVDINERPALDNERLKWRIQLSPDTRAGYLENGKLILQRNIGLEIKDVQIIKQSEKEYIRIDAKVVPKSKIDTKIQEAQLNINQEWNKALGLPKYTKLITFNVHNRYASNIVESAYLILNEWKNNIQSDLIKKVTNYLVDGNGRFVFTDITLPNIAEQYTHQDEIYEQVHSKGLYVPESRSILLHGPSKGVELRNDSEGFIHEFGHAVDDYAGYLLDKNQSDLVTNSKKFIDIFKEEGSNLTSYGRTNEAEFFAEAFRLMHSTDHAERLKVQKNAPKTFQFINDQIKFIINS
BoNT A protease: BoNT/A light chain protease inhibitors, primary screen, biochemical, flow cytometry, MLPCN library. multiplex microsphere protease substrate cleavage. inhibition, % at 10 µM. 360,000 tested, 0.17% active
MazEF act: activators of E. coli MazEF toxin-antitoxin RNase, primary screen, biochemical, fluorescence, uHTS | Endoribonuclease toxin MazF (Escherichia coli (strain K12)), P0AE70 | FAM/BHQ RNA-DNA oligo cleavage fluorescence, 5 h | activation, % at 20 µM | 350,000 tested, 0.32% active | AID 504720, 2011; in the data active means activation above about 50%
BoNT-F LC inh: BoNT/F light chain protease inhibitors, primary screen, biochemical, flow cytometry, MLPCN library | Multiplex microsphere protease cleavage assay | inhibition, % at 10 µM | 360,000 tested, 0.22% active; in the data active means inhibition above about 35%, passing the limit was not always enough; inconclusive means no clear call, values can overlap the other calls
Bead autofluor: counter-screen for toxin protease inhibitors: compound fluorescence. compound autofluorescence counterscreen, microsphere flow cytometry; hits give high values. fluorescence intensity (no concentration beside the values). AID 624483. 360,000 tested, 3.1% active; in the data active means fluorescence intensity above about 16000; inconclusive means no clear call, values can overlap the other calls
Hits are given with their value; n = inactive; u = inconclusive; x = no result shown. Shown are actives, neighbours in structure and some others; about 3.7% of the full set was active somewhere. Unless noted, no stated cut-off is given here; in the data, active means inhibition above about 30%; inconclusive means no clear call, values can overlap the other calls; inactive means below that.

SMILES | Anthrax LF prot | BoNT A protease | MazEF act | BoNT-F LC inh | Bead autofluor
COc1ccc(NC(=O)c2cc(S(=O)(=O)N3CCCCC3)ccc2N2CCCCC2)cn1 | n | n | n | n | 23676
CCOC(=O)C1=C(C)OC(N)=C(C(=O)OCC)[C@@]12C(=O)N(CC(N)=O)c1ccccc12 | n | n | n | n | n
Cc1cc(C(=O)N2CCN(C/C=C/c3ccccc3)CC2)no1 | n | n | n | n | 19463
CCOC(=O)N1CCN(S(=O)(=O)c2c(C)cc(C)cc2C)CC1 | n | n | n | n | n
CN1CCN(Cc2nc3ccccc3n2C)CC1 | n | u | n | n | 19606
O=C(Nn1c(-c2ccccc2)nc2ccccc2c1=O)C1CCC1 | n | n | n | n | 21456
COc1ccccc1N1CCN(c2cc(=O)n(-c3ccc(Br)cc3)c(=O)[nH]2)CC1 | n | n | n | n | 21225
CSc1ccccc1OCc1cc(C(=O)NCCC2=CCCCC2)no1 | n | n | n | n | u
OC(CNC1CCCC1)COc1c(F)cc(Br)cc1F (centres undefined) | n | n | n | n | 16538
CCN1C(=O)CSC1=Nc1ccccc1Cl | n | n | n | u | n
O=C(CSc1ncn(-c2ccccc2)n1)Nc1nc2ccccc2s1 | n | n | n | n | 22783
CCCCNC(=O)c1ccc2c(c1)ncn2C1CCCCC1 | n | n | n | n | n
CN(C)S(=O)(=O)c1ccc(/C(O)=C2/C(=O)C(=O)N(Cc3cccnc3)C2c2ccncc2)cc1 (centres undefined) | n | n | n | n | 17829
COC(=O)c1ccccc1NC(=O)c1noc2c1CCCC2 | n | n | n | n | 19950
CCCN1C2CCCC1CC(NC(=O)c1ccc(OC)cc1)C2 (centres undefined) | x | x | n | x | x
NC(=O)C(c1ccc(Cl)cc1)c1ncc(C(F)(F)F)cc1Cl (centres undefined) | n | n | n | n | n
O=C(/C=C/c1ccc(F)cc1)NCCCn1ccnc1 | n | n | n | n | n
O=C(Nc1ccc(S(=O)(=O)NCCc2ccccc2)cc1)c1ccncc1 | n | n | n | n | n
CCc1cc(=O)oc2cc(C)c(CN3CCCCC3)c(O)c12 | x | x | n | x | x
COc1ccccc1N1CCN(S(=O)(=O)c2cccs2)CC1 | n | n | n | n | n
OCC#CCSc1nnc(-c2cccc3ccccc23)o1 | n | n | n | n | n
CCOc1ccc(CNS(=O)(=O)c2cccs2)cc1OCC | n | n | n | n | n
Clc1ccsc1-c1ccnc(-n2cccc2)n1 | n | n | n | n | n
NC(=O)C(c1ccc(Cl)cc1Cl)c1ncc(C(F)(F)F)cc1Cl (centres undefined) | n | u | n | n | 19681
COc1ccc(OCCCC(=O)Nc2cc(Cl)ccc2-n2cncn2)cc1 | n | n | n | n | 17700
SMILES | Anthrax LF prot | BoNT A protease | MazEF act | BoNT-F LC inh | Bead autofluor
CCC(=O)Nc1ccc2c(c1)Cc1cc([N+](=O)[O-])ccc1-2 | n | n | 58 | n | n
COc1cc([N+](=O)[O-])cc(CN2CCCCC2)c1O | n | u | n | n | 16919
O=C(CSc1nccc(=O)[nH]1)Nc1ccc(Br)c(Cl)c1 | n | n | n | n | n
CCOC(=O)c1ccc(NC(=S)N2CCN(S(C)(=O)=O)CC2)cc1 | n | n | n | n | 16800
COc1cccc(OC)c1C(=O)NC(=S)Nc1cccc(NC(=O)c2ccco2)c1 | n | n | 75 | n | n
Cc1cc(N=Cc2c(O)n(-c3ccc4c(c3)OCO4)c(=O)c3ccccc23)ccn1 | n | n | n | n | n
CCc1cc(=O)oc2cc(C)c(CN3CCCC3)c(O)c12 | n | n | n | n | 17050
Cn1c(=O)c2c(O)c([N+](=O)[O-])c(=O)n(C)c2n(C)c1=O | n | n | n | u | n
Cc1ccc(N2C(=O)N(CC(=O)N3CCOCC3)C(=O)C2C)cc1 (centres undefined) | n | n | n | n | n
O=C(CSc1nnc2scc(-c3ccccc3)n12)NCC1CCCO1 (centres undefined) | n | n | n | n | 21160
CCOC(=O)CSc1nc(-c2ccccc2)nc2ccccc12 | n | n | n | n | 21864
CCOC(=O)N1CCN(c2cc(=O)n(-c3ccc(OCC)cc3)c(=O)[nH]2)CC1 | n | n | n | n | 22900
CC(=O)c1sc2nc(C)cc(C)c2c1N | n | n | n | n | 21807
CN(CC(=O)Nc1ccccc1Br)C(=O)c1ccccc1OCc1ccc(Cl)cc1 | n | n | n | n | n
CCC(NS(=O)(=O)c1c(C)[nH]c(=O)[nH]c1=O)C12CC3CC(CC(C3)C1)C2 (centres undefined) | n | n | n | n | n
CC1(C)CC(=O)c2c(O)cc(O)cc2O1 | n | n | n | n | 22477
CC1(C)CC(=O)C(C=NCCc2ccc(S(N)(=O)=O)cc2)=C(O)C1 | n | n | n | n | 23978
CC(=O)NNC(=O)c1ccncc1 | n | n | n | n | n
O=C(CSc1nnc(Cc2ccccc2)n1Cc1ccco1)NC1CCCC1 | n | n | n | n | n
Cc1ccc(-n2c(C(C)n3nc(C)c([N+](=O)[O-])c3C)n[nH]c2=S)cc1 (centres undefined) | n | n | n | n | 19726
COc1ccccc1CC(=O)Nc1ccc(S(=O)(=O)N2CCCCC2)cc1 | n | n | n | n | n
CCOc1ccc(N2C(=O)CSC23CCCCC3)cc1 | n | n | n | n | n
Cc1cc(SCC(=O)Nc2ccccc2)nc(C)n1 | n | n | n | n | n
Cc1ccc(NC2CCCN(C(=O)c3ccc(C)c(N4CCNC4=O)c3)C2)cc1C (centres undefined) | n | n | n | n | n
O=c1oc2ccccc2c2c1nnn2CCO | n | n | n | n | n
SMILES | Anthrax LF prot | BoNT A protease | MazEF act | BoNT-F LC inh | Bead autofluor
O=c1[nH]c(Nc2ccccc2Cl)cc2ccccc12 | n | n | n | n | n
CCOc1ccc(-n2c(C)nnc2SCC(=O)N(CC)CC)cc1 | n | n | n | n | 19915
O=C1N/C(=C\c2ccc(O)cc2)C(=O)c2ccccc21 | n | n | n | n | 19019
O=C(CCSCc1ccccc1F)NCc1ccc(F)cc1 | n | n | n | n | n
N#C/C(=C\c1ccccc1)C(=O)NCc1ccc(F)cc1 | n | n | n | n | n
O=S1(=O)CC/C(=N\O)c2ccccc21 | n | u | n | n | 23882
CCCCn1c(O)c(C(C)=NCCCN(CC)CC)c(=O)[nH]c1=O | n | n | n | n | 23379
CCOC(=O)C1=C[C@@H](c2ccccc2)N(S(=O)(=O)c2ccc(C)cc2)[C@H]1c1ccc(F)cc1 | n | n | x | n | n
Cc1cccc(NC(=O)c2cc(-c3cc(C)ccc3O)n[nH]2)c1 | n | n | n | n | n
COc1cc(C(=O)Nc2ccc(Br)cc2C(=O)c2ccccc2)cc(OC)c1OC | x | x | n | x | x
CN1CCN(C(=O)CCNC(=O)Cn2ccc3ccccc3c2=O)CC1 | n | n | n | n | n
